Reference: PubChem BioAssay (Tox21)
“And” between values parts separate entries of the source, which are not always exact repeats. Identical values can stand only once. Inconclusive results are not listed. The source made the active and inactive calls. The call rests on the fitted dose curve; in most records, active means well fitted curve in the direction sought with a large enough effect in the repeat runs; inconclusive means weak or mixed curves; inactive means no such curve, though single readings can be large; an effect the other way counts as inactive or inconclusive.

Legend:
[1] = A CellTox Green Cytotoxicity Assay to monitor cytotoxicity in HEK293 cells - 40 hour (AID 1224871); further: nearly all actives have a fitted effect of over 45% in size
In short: (§1)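 Dead-cell fluorescence measured kinetically: asymmetric cyanine dye, HEK293, 600 cells/well, 5 h settle, 23 nL cpd/DMSO, 37 C, reads 0–40 h every 8 h.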

[2] = qHTS RealTime-Glo MT Cell Viability Assay in HEK293 cells - 16 hour (AID 1224872); further: top concentration of the series differs between compounds; nearly all actives have a fitted effect of over 50% in size
In short: (§2)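 Luminescence generated by NanoLuc from substrate produced by living HEK293 cells served as the viability signal. Each value reflects the reading at its stated time point during continuous 40 h compound exposure at 37 C.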

[3] = qHTS RealTime-Glo MT Cell Viability Assay in HepG2 cells - 8 hour (AID 1224873); further: nearly all actives have a fitted effect of over 55% in size
In short: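 HepG2 cells mixed with RealTime-Glo MT reagents (NanoLuc plus cell-permeant prosubstrate) were seeded at 600 cells/well, incubated 5 h at 37 C/5% CO2, then pinned with compounds in DMSO; nonlytic luminescence tracked viability during 40 h treatment.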

[4] = A CellTox Green Cytotoxicity Assay to monitor cytotoxicity in HEK293 cells - 24 hour (AID 1224875); further: series mostly up to about 77 µM; nearly all actives have a fitted effect of over 45% in size
In short: as §1

[5] = A CellTox Green Cytotoxicity Assay to monitor cytotoxicity in HepG2 cells - 16 hour (AID 1224876); further: nearly all actives have a fitted effect of over 45% in size
In short: (§3)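 First, HepG2 cells (600/well) mixed with reagent were plated; second, after 5 h at 37 C they received compounds via pintool; third, fluorescence was measured at 0 h through 40 h at 8 h intervals.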

[6] = qHTS RealTime-Glo MT Cell Viability Assay in HepG2 cells - 32 hour (AID 1224877); further: nearly all actives have a fitted effect of over 55% in size
In short: (§4)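 Tox21 10K library screened in qHTS format on HepG2 cells carrying RealTime-Glo reagents. Compounds were added after a 5 h preincubation, and the luminescent signal from continuous culture was measured repeatedly during 40 h treatment.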

[7] = A CellTox Green Cytotoxicity Assay to monitor cytotoxicity in HepG2 cells - 24 hour (AID 1224878); further: nearly all actives have a fitted effect of over 45% in size
In short: as §3

[8] = A CellTox Green Cytotoxicity Assay to monitor cytotoxicity in HepG2 cells - 40 hour (AID 1224879); further: nearly all actives have a fitted effect of over 40% in size
In short: as §3

[9] = qHTS RealTime-Glo MT Cell Viability Assay in HEK293 cells - 0 hour (AID 1224880)
In short: (§5)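 600 HEK293 cells per well, dispensed already mixed with RealTime-Glo MT reagents. Compound dosing came 5 h later. The same wells were read for luminescence at 0, 8, 16, 24, 32 and 40 h of exposure at 37 C.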

[10] = A CellTox Green Cytotoxicity Assay to monitor cytotoxicity in HepG2 cells - 32 hour (AID 1224883); further: nearly all actives have a fitted effect of over 50% in size
In short: as §3

[11] = A CellTox Green Cytotoxicity Assay to monitor cytotoxicity in HEK293 cells - 8 hour (AID 1224884); further: nearly all actives have a fitted effect of over 35% in size
In short: as §1

[12] = qHTS RealTime-Glo MT Cell Viability Assay in HepG2 cells - 16 hour (AID 1224885); further: nearly all actives have a fitted effect of over 50% in size
In short: as §4

[13] = qHTS RealTime-Glo MT Cell Viability Assay in HEK293 cells - 24 hour (AID 1224886); further: top concentration of the series differs between compounds; nearly all actives have a fitted effect of over 50% in size
In short: as §2

[14] = qHTS RealTime-Glo MT Cell Viability Assay in HEK293 cells - 8 hour (AID 1224887)
In short: as §5

[15] = A CellTox Green Cytotoxicity Assay to monitor cytotoxicity in HEK293 cells - 16 hour (AID 1224888); further: nearly all actives have a fitted effect of over 35% in size
In short: as §1

[16] = qHTS RealTime-Glo MT Cell Viability Assay in HepG2 cells - 0 hour (AID 1224889); further: nearly all actives have a fitted effect of over 50% in size
In short: as §4

[17] = qHTS RealTime-Glo MT Cell Viability Assay in HEK293 cells - 40 hour (AID 1224874); settings: RealTime-Glo luminescence; max response: active compounds read low; further: nearly all actives have a fitted effect of over 50% in size
In short: as §5

[18] = A CellTox Green Cytotoxicity Assay to monitor cytotoxicity in HEK293 cells - 32 hour (AID 1224881); further: nearly all actives have a fitted effect of over 40% in size
In short: as §1

[19] = A CellTox Green Cytotoxicity Assay to monitor cytotoxicity in HepG2 cells - 0 hour (AID 1224882); further: nearly all actives have a fitted effect of over 35% in size
In short: as §3
On the % scale 0 is the no-effect control and ±100 the full control effect.

FC(F)OC(Cl)C(F)(F)F (stereo not given)
inactive: Potency [1] | Potency [2] | Potency [3] | Potency [4] | Potency [5] | Potency [6] | Potency [7] | Potency [8] | Potency [9] | Potency [10] | Potency [11] | Potency [12] | Potency [13] | Potency [14] | Potency [15] | Potency [16]

CO[Si](CCCOCC1CO1)(OC)OC (stereo not given)
inactive: Potency [1] | Potency [3] | max response [17] 0.892% and 6.22% | Potency [4] | Potency [5] | Potency [6] | Potency [7] | Potency [8] | Potency [9] | Potency [18] | Potency [19] | Potency [10] | Potency [11] | Potency [12] | Potency [13] | Potency [14] | Potency [16]

OC(CCN1CCCCC1)(c1ccccc1)C1CC2C=CC1C2 (stereo not given)
inactive: Potency [3] | max response [17] -10.3% | Potency [4] | Potency [5] | Potency [6] | Potency [7] | Potency [8] | Potency [9] | Potency [19] | Potency [10] | Potency [11] | Potency [12] | Potency [13] | Potency [14] | Potency [15] | Potency [16]

Nc1cc(=O)[nH]c(N)n1
inactive: Potency [1] | Potency [2] | Potency [3] | Potency [4] | Potency [5] | Potency [6] | Potency [7] | Potency [8] | Potency [18] | Potency [19] | Potency [10] | Potency [11] | Potency [12] | Potency [13] | Potency [14] | Potency [16]

N#Cc1ccc(C2CCCc3cncn32)cc1 (stereo not given)
inactive: Potency [1] | Potency [2] | Potency [3] | max response [17] 8.46% | Potency [4] | Potency [5] | Potency [6] | Potency [7] | Potency [8] | Potency [9] | Potency [19] | Potency [10] | Potency [11] | Potency [12] | Potency [13] | Potency [14] | Potency [15] | Potency [16]

CC(C)NCCCC1(C(N)=O)c2ccccc2-c2ccccc21
inactive: Potency [1] | Potency [2] | Potency [3] | max response [17] -19.1% | Potency [5] | Potency [6] | Potency [7] | Potency [8] | Potency [18] | Potency [19] | Potency [10] | Potency [11] | Potency [12] | Potency [13] | Potency [14] | Potency [16]

CCC(=O)OC(C)c1ccccc1 (stereo not given)
inactive: Potency [1] | Potency [2] | Potency [3] | max response [17] -2.17% | Potency [5] | Potency [6] | Potency [7] | Potency [8] | Potency [9] | Potency [18] | Potency [19] | Potency [10] | Potency [11] | Potency [12] | Potency [13] | Potency [14] | Potency [16]

NCCCNCCSP(=O)(O)O
inactive: cytotoxicity increase [1] -10.4% [at 6.97 µM] | viability change, negative = cytotoxic [3] 0.144% [at 6.97 µM] | max response [17] 3.52% | activity change [4] -8.68% [at 6.97 µM, active compounds read high] | cytotoxicity increase [5] -2.65% [at 6.97 µM] | activity change, negative = cytotoxic [6] 1.78% [at 6.97 µM] | cytotoxicity increase [8] -11.2% [at 6.97 µM] | activity change, negative = cytotoxicity [9] -1.72% [at 6.97 µM] | cytotoxicity [19] 1.75% [at 6.97 µM] | cytotoxicity increase [10] -8.01% [at 6.97 µM] | cytotoxicity increase [11] 3.38% [at 6.97 µM] | activity change, negative = cytotoxic [12] 0.263% [at 6.97 µM] | activity change, negative = cytotoxicity [13] 4.08% [at 6.97 µM] | activity change, negative = cytotoxicity [14] 2.94% [at 6.97 µM] | activity change [15] -4.83% [at 6.97 µM, active compounds read high] | activity change, negative = cytotoxicity [16] -0.885% [at 6.97 µM]

CC(C)(C)c1nnc(NS(=O)(=O)c2ccccc2)s1
inactive: Potency [1] | Potency [2] | Potency [3] | max response [17] 2.61% | Potency [4] | Potency [5] | Potency [6] | Potency [7] | Potency [8] | Potency [9] | Potency [19] | Potency [10] | Potency [11] | Potency [12] | Potency [13] | Potency [14] | Potency [15] | Potency [16]

CC(C[N+](C)(C)C)OC(N)=O (stereo not given)
inactive: Potency [1] | Potency [2] | Potency [3] | Potency [4] | Potency [5] | Potency [6] | Potency [8] | Potency [9] | Potency [18] | Potency [19] | Potency [11] | Potency [12] | Potency [13] | Potency [14] | Potency [15] | Potency [16]

C=C(C)C(=O)OCCCCCCCC(C)C
inactive: Potency [1] | Potency [2] | Potency [3] | Potency [4] | Potency [5] | Potency [6] | Potency [7] | Potency [8] | Potency [9] | Potency [18] | Potency [19] | Potency [10] | Potency [11] | Potency [12] | Potency [13] | Potency [14] | Potency [15] | Potency [16]

NS(=O)(=O)c1cc(C(=O)O)cc(N2CCCC2)c1Oc1ccccc1
inactive: Potency [1] | Potency [2] | Potency [3] | max response [17] -15.6% | Potency [4] | Potency [5] | Potency [6] | Potency [8] | Potency [9] | Potency [18] | Potency [19] | Potency [10] | Potency [11] | Potency [12] | Potency [13] | Potency [14] | Potency [15] | Potency [16]

N=c1nc(N2CCCCC2)cc(N)n1O
inactive: Potency [1] | Potency [2] | Potency [3] | Potency [4] | Potency [5] | Potency [6] | Potency [7] | Potency [8] | Potency [9] | Potency [18] | Potency [10] | Potency [11] | Potency [12] | Potency [13] | Potency [14] | Potency [15] | Potency [16]

CCCN(CCC)CCc1cccc2c1CC(=O)N2
inactive: Potency [1] | Potency [3] | max response [17] 5.11% | Potency [4] | Potency [5] | Potency [6] | Potency [7] | Potency [8] | Potency [19] | Potency [10] | Potency [11] | Potency [12] | Potency [13] | Potency [14] | Potency [15] | Potency [16]
